Inconclusive results are not listed. Active and inactive are the calls of the source. Unless noted, calls follow the shape of the dose curve; as a rule, active = well fitted activation curve with a large enough effect; inconclusive = small, poorly fitted or top-dose-only effect, or another doubt; inactive = no such curve, though single readings can be large or run the other way.

One test concerns the target Rap guanine nucleotide exchange factor 3 (Homo sapiens) (UniProt O95398). The experiment in a line: Counterscreen qHTS for agonist of cAMP-regulated guanine nucleotide exchange factor 3 (EPAC1) (AID 1645889). Also: % of control where 0% means no effect; nearly all actives have a fitted effect of over 40% in size. The settings on record: EPAC1 Rap1B-BODIPY-GDP exchange, fluorescence; series mostly up to 154 µM. The procedure, abridged:
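Rap1B-BODIPY-GDP 250 nM + GDP 50 uM; cpds 7-pt, final 9.74 nM–152 uM (activator mode) or from 7.32 nM upwards (inhibitor mode); RT; FI 480/540 nm at 5 and 30 min, then ± cAMP, reread.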
Consider `CCc1nnc(NS(=O)(=O)c2ccc(NC(=S)NC(=O)/C=C/c3ccc(F)cc3)cc2)s1`, for which the outcome is “inactive”.
On the same count and under the same terms, the same measure for `CCOc1ccc(-c2cc(NC(=O)c3c(F)cccc3F)c(C(=O)O)s2)cc1`: “inactive”.
Take `Cc1ccc([C@@H]2CC=C(C(=O)O)[C@H](c3ccc(C(C)(C)C)cc3)N2S(=O)(=O)c2ccc(C)cc2)cc1`: the activation is 14.8% [at 30.8 µM] (inactive).

The target in another test is Catechol O-methyltransferase (Homo sapiens) (UniProt P21964). The experiment in a line: Confirmatory Screen for Target Class Profiling of Small Molecule Inhibitors of Methyltransferases (AID 1745852; calls by dose curve; also: potency is read from the fitted curve at half-maximal effect; as to activity change, negative = inhibition: % is scaled to controls: 0 for no effect and ±100 for the full control effect). The settings on record: MTase-Glo luminescence, SAH detection, recombinant enzyme; measured here: COMT max response; stronger effect = lower value.
Sequence of Catechol O-methyltransferase (Homo sapiens) (P21964 whole entry, looked up): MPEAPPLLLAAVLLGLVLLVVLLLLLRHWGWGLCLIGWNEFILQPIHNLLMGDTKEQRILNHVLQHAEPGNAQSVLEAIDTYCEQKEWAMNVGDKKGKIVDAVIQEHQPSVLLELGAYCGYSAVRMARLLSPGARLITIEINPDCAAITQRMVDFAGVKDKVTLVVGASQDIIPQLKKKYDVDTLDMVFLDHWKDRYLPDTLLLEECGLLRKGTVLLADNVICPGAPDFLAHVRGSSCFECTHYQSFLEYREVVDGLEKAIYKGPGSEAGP
Consider `O=C(O)CC1(O)C(=O)Nc2ccccc21` (stereo not given), for which the activity is 0%.
Same read-out and setting: in the case of `CCOc1ccc(-c2cc(NC(=O)c3c(F)cccc3F)c(C(=O)O)s2)cc1` it was -2.79%.
The same measure, in the same setting: in the case of `C/C(=C\CC/C(C)=C/CC[C@]1(C)CCc2cc(O)cc(C)c2O1)CC/C=C(\C)C(=O)O` it was -20.5%; in that of `CC(=O)OC/C(=C/C(=O)O)CC[C@@H]1C(CO)=CC[C@@H]2C(C)(C)CCC[C@@]12C`, -82.3%; in that of `O=C(O)c1cccc(CN2C(=O)/C(=C(\c3ccccc3)c3ccc(Cl)cc3)c3ccccc32)c1`, -6.02%.
Still for that read-out and setting: the same measure for `C=C1CC/C=C(/CO)C(=O)C[C@@H]2[C@@H]1C[C@@]2(C)COC(C)=O`: -65.6%; for `O=C(/C=C/c1ccccc1)OC[C@H]1O[C@@H](OC(=O)c2cc(O)c(O)c(O)c2)[C@H](O)[C@@H](O)[C@@H]1O`: -76.6%; for `COc1c2c(c(C)c3c1C(=O)OC3)OC1(C)CC(O)C34OC(OC)(CC(O)C3(C)C1C2)OC4(C)C` (stereo not given): -15%.
With `C=C[C@H]1[C@H](O[C@@H]2O[C@H](CO)[C@@H](O)[C@H](O)[C@H]2O)OC=C(C(=O)OC)[C@H]1CCO`, the activity was -72.1%.
The same measure, in the same setting: the same measure for `O=C(O)CCc1ccc(NCc2cccc3c2CCCN3CCOc2ccccc2)cc1F`: -3.27%.
Still for that read-out and setting: in the case of `CC1CCCCCCCc2cc(O)cc(O)c2C(=O)O1` (stereo not given) it was -69.9%.

In a further test the target is Guanidinoacetate N-methyltransferase (Homo sapiens) (UniProt Q14353). The description is as above. The settings on record: MTase-Glo luminescence, SAH detection, recombinant enzyme; activity change, negative = inhibition: at 57.3 µM (top of the series) unless noted.
For `O=C(O)CC1(O)C(=O)Nc2ccccc21` (stereo not given), the activity change, negative = inhibition was found to be 0% [at 85.7 µM].
Still for that read-out and setting: the same measure for `CCOc1ccc(-c2cc(NC(=O)c3c(F)cccc3F)c(C(=O)O)s2)cc1`: 0.993%.
The same measure, in the same setting: the same measure for `C/C(=C\CC/C(C)=C/CC[C@]1(C)CCc2cc(O)cc(C)c2O1)CC/C=C(\C)C(=O)O`: 0% [at 29.8 µM].
As to `CC(=O)OC/C(=C/C(=O)O)CC[C@@H]1C(CO)=CC[C@@H]2C(C)(C)CCC[C@@]12C`, the activity change, negative = inhibition is -4.99%.
Still for that read-out and setting: in the case of `O=C(O)c1cccc(CN2C(=O)/C(=C(\c3ccccc3)c3ccc(Cl)cc3)c3ccccc32)c1` it was -1.74%.
Still for that read-out and setting: in the case of `C=C1CC/C=C(/CO)C(=O)C[C@@H]2[C@@H]1C[C@@]2(C)COC(C)=O` it was 0%.
On to `O=C(/C=C/c1ccccc1)OC[C@H]1O[C@@H](OC(=O)c2cc(O)c(O)c(O)c2)[C@H](O)[C@@H](O)[C@@H]1O`, for which the activity change, negative = inhibition was -1.37% [at 29.8 µM].
On the same count and under the same terms, in the case of `COc1c2c(c(C)c3c1C(=O)OC3)OC1(C)CC(O)C34OC(OC)(CC(O)C3(C)C1C2)OC4(C)C` (stereo not given) it was -2.68% [at 29.8 µM]; in that of `C=C[C@H]1[C@H](O[C@@H]2O[C@H](CO)[C@@H](O)[C@H](O)[C@H]2O)OC=C(C(=O)OC)[C@H]1CCO`, -3.63%; in that of `O=C(O)CCc1ccc(NCc2cccc3c2CCCN3CCOc2ccccc2)cc1F`, -0.799%.
As to `CC1CCCCCCCc2cc(O)cc(O)c2C(=O)O1` (stereo not given), the Potency was 30.4 µM (active).

These data come from PubChem BioAssay (NCATS).
